# Laboratory results: the supplement of paper PMC8728848
# Many of the other results were omitted from the sample, so the strongest signals are more common in it than they were.
# How the values were obtained:
# Test in all cases: glycan array binding signal (z-score within array); higher = stronger binding
# Neu5Ac(b2-6)GalNAc = settings: glycan notation: IUPAC condensed, linker removed
# Summary of the method: (§1)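 Glycan array binding is given as a within-array Z-score, which can be read as non-binding when negative. The arrays, 3228 of them, came from the Consortium for Functional Glycomics database and were retained only where the protein sequence was available. Z-scores were averaged across arrays of the same protein sequence at different concentrations or buffers and across linkers.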
# [1] = system: Neu5Ac9Ac(a2-3)Gal(b1-3)GlcNAc; settings: glycan notation: IUPAC condensed, linker removed
# Summary of the method: as §1
# [2] = system: Neu5Ac9Ac(a2-6)Gal(b1-4)GlcNAc; settings: glycan notation: IUPAC condensed, linker removed
# Summary of the method: as §1
# Neu5Ac(a2-8)Neu5Ac = settings: glycan notation: IUPAC condensed, linker removed
# Summary of the method: as §1
# [3] = system: Neu5Ac9Ac(a2-3)Gal(b1-4)GlcNAc; settings: glycan notation: IUPAC condensed, linker removed; mutation: R125K
# Summary of the method: as §1
# [4] = system: Neu5Gc(a2-3)Gal(b1-3)[Fuc(a1-4)]GlcNAc; settings: glycan notation: IUPAC condensed, linker removed; mutation: R125K
# Summary of the method: as §1
# [5] = system: Neu5Gc(a2-3)Gal(b1-4)GlcNAc(b1-3)Gal(b1-4)GlcNAc(b1-2)Man(a1-3)[Neu5Gc(a2-3)Gal(b1-4)GlcNAc(b1-3)Gal(b1-4)GlcNAc(b1-2)Man(a1-6)]Man(b1-4)GlcNAc(b1-4)GlcNAc; settings: glycan notation: IUPAC condensed, linker removed
# Summary of the method: as §1
# [6] = system: Neu5Gc(a2-3)Gal(b1-4)GlcNAc; settings: glycan notation: IUPAC condensed, linker removed
# Summary of the method: as §1
# [7] = system: Neu5Ac(a2-8)Neu5Ac(a2-8)Neu5Ac; settings: glycan notation: IUPAC condensed, linker removed; mutation: D138V, E140I
# Summary of the method: as §1
# [8] = system: Neu5Ac(a2-8)Neu5Ac(a2-8)Neu5Ac(a2-8)Neu5Ac(a2-3)[GalNAc(b1-4)]Gal(b1-4)Glc; settings: glycan notation: IUPAC condensed, linker removed
# Summary of the method: as §1
# Chain of CHI3L1 (Homo sapiens), P36222 (P36222 whole entry): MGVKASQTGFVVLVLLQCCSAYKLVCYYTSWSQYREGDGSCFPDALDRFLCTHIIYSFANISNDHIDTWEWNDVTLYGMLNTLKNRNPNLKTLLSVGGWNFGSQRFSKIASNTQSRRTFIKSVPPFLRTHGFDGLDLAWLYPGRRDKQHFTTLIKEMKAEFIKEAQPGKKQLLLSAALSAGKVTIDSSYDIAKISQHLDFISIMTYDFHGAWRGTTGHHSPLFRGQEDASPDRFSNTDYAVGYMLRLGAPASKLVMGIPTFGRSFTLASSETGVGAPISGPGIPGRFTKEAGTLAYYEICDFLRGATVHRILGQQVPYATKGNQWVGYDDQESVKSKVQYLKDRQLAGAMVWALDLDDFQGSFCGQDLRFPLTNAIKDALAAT
# Chain of 6RG (Lolium perenne), B9U140 (B9U140 entry or part of it): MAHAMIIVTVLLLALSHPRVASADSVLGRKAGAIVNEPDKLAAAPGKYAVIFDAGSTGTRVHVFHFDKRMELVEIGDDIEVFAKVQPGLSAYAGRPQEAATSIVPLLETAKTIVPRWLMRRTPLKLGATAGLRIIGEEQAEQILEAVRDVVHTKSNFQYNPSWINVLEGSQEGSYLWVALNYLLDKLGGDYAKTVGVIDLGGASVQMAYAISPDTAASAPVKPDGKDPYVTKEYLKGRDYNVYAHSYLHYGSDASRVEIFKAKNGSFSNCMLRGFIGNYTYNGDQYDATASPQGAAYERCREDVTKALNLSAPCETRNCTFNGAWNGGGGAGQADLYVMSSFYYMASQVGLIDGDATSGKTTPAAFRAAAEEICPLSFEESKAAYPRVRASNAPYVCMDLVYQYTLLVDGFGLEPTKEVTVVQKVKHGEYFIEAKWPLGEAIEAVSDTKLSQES
# Chain of Avaren (Actinomycete K97) (chain, as listed by the source): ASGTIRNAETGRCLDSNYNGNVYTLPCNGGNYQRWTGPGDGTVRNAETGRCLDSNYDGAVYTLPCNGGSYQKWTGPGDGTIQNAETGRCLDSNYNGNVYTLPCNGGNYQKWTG
# Chain of C3b (Homo sapiens), P01024 (P01024 23-667): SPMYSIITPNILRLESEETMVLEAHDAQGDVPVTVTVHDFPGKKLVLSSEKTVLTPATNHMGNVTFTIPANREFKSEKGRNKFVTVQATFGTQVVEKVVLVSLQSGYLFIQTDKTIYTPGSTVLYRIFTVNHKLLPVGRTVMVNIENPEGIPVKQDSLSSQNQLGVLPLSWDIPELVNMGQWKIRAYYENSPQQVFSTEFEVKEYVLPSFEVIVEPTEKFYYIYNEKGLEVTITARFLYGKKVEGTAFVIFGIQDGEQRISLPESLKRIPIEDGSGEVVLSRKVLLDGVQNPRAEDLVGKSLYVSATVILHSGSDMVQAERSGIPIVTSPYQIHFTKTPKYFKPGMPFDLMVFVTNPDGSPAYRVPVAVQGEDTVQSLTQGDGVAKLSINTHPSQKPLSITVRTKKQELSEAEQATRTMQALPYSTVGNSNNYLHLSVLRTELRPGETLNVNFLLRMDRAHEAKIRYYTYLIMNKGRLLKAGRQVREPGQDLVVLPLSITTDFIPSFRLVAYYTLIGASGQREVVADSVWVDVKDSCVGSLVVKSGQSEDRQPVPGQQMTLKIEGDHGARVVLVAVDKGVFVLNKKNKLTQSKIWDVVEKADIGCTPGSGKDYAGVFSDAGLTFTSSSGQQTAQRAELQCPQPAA
# Chain of 6RG (Lolium perenne) (chain, as listed by the source): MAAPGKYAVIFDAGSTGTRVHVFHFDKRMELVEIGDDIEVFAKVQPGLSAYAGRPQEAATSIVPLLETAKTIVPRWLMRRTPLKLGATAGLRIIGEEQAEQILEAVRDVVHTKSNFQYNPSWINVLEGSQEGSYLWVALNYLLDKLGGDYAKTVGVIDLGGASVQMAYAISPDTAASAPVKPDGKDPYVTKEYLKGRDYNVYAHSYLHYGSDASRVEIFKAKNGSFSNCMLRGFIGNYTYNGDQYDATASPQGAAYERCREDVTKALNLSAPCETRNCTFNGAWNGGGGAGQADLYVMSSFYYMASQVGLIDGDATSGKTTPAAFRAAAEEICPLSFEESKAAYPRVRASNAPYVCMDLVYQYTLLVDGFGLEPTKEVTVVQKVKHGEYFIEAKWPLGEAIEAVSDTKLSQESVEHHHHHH
# Chain of CHT (Homo sapiens) (chain, as listed by the source): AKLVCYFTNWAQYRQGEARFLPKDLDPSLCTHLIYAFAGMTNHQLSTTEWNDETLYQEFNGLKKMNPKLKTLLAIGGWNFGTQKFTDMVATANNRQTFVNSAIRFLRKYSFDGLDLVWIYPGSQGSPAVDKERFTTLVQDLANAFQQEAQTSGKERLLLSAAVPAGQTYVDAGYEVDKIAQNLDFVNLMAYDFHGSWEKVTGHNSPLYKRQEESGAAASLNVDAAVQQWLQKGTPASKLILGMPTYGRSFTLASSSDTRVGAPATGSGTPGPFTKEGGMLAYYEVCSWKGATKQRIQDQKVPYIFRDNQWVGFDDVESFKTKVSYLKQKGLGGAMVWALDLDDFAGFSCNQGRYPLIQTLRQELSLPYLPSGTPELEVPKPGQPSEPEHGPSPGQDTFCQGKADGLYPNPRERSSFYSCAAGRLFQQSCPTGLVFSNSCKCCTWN
# Chain of Neurocan (Homo sapiens), O14594 (O14594 other isoform, or with tags, fused parts or gaps): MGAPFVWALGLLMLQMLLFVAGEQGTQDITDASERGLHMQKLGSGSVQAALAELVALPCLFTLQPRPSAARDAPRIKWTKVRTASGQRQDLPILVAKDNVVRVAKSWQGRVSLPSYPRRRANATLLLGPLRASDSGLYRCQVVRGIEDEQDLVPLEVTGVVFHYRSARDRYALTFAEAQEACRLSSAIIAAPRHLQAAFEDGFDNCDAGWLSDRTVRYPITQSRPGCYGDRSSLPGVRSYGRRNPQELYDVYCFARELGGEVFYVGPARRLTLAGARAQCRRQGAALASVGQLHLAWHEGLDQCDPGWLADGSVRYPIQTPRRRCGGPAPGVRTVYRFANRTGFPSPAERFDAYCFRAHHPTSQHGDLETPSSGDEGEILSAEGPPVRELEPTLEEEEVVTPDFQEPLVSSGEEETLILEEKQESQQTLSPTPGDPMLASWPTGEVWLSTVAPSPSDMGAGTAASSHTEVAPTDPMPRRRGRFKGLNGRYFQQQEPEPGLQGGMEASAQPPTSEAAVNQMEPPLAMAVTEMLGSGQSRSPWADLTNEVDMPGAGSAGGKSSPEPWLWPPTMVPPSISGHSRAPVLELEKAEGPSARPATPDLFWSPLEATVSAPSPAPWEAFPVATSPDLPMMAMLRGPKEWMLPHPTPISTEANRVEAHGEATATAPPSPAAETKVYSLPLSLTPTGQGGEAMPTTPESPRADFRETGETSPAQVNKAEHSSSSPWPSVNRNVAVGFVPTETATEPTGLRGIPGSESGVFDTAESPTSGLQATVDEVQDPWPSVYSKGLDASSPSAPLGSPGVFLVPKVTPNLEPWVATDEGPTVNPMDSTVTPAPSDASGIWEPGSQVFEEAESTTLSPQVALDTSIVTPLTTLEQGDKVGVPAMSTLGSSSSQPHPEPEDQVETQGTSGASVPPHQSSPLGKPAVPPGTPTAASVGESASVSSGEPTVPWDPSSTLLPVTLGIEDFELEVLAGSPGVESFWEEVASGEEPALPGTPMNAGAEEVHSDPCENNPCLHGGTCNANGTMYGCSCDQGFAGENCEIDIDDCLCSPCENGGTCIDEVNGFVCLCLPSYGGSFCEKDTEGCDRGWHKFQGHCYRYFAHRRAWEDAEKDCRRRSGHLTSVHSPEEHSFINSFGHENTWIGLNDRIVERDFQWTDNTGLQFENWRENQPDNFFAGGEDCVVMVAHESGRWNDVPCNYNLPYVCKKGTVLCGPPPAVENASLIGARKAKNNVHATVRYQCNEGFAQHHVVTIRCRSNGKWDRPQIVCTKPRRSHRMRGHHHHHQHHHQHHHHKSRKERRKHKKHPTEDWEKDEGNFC
substance,measurement,setting,value
Avaren (Actinomycete K97),glycan array binding signal (z-score),Neu5Ac(b2-6)GalNAc,-0.14
MpAFP RI GFP (Marinomonas primoryensis),glycan array binding signal (z-score),[1],0.228
same,glycan array binding signal (z-score),[2],-0.772
"6RG (Lolium perenne), B9U140",glycan array binding signal (z-score),[2],2.52
"Siglec-8 (Homo sapiens), Q9NYZ4",glycan array binding signal (z-score),Neu5Ac(a2-8)Neu5Ac,0.014
same,glycan array binding signal (z-score),[1],-0.078
same,glycan array binding signal (z-score),[3],-0.109
same,glycan array binding signal (z-score),[4],-0.465
same,glycan array binding signal (z-score),[5],0.025
same,glycan array binding signal (z-score),[6]; mutation: R125K,-0.109
CHT (Homo sapiens),glycan array binding signal (z-score),[7],-0.166
"C3b (Homo sapiens), P01024",glycan array binding signal (z-score),[8],-0.102
"Neurocan (Homo sapiens), O14594",glycan array binding signal (z-score),[6],-0.18
6RG (Lolium perenne),glycan array binding signal (z-score),Neu5Ac(a2-8)Neu5Ac,-0.273
"CHI3L1 (Homo sapiens), P36222",glycan array binding signal (z-score),Neu5Ac(a2-8)Neu5Ac,-0.091
same,glycan array binding signal (z-score),[1],-0.07
